According to PubChem BioAssay:

Experiment: optical density shifts of acrAB sulA E. coli – strain DRC41, OD650, 48 h, E. coli filamentation inducer project, primary screen (AID 1152);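 also: E. coli MC1000 strain DRC41 lacking acrAB efflux pump and sulA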
Conditions: higher = more signal, called active from +8 up or from −8 down

z-score, inactive:
[N-]=[N+]=NCc1ccccc1C[C@@]1(C(=O)NCCN2CCOCC2)N=C(c2ccc(OCCCO)cc2)O[C@@H]1c1ccccc1 -1.58
COC(=O)C1(CC(C)C)C=C2C(=C(C)C(=O)C2C)CN1 (stereo unspecified) -1.62
COC(=O)C(CC#Cc1ccc2c(c1)[C@]1(C(=O)N2)[C@H](c2ccc(OCCO)cc2)N2[C@H](c3ccccc3)[C@H](c3ccccc3)OC(=O)[C@H]2[C@@H]1C(N)=O)C(=O)OC -0.763
CCCN1C(=O)[C@@]2(c3ccc([N+](=O)[O-])cc3)CC(=O)N(C3CCCCC3)[C@@H]2c2ccc(CO)cc21 -1.45
C=CCNC(=O)[C@H]1[C@@H]2C(=O)O[C@@H](c3ccccc3)[C@@H](c3ccccc3)N2[C@@H](c2ccc(OCCO)cc2)[C@]12C(=O)N(C(=O)OCCOC)c1ccc(C#CCC(C(=O)OC)C(=O)OC)cc12 -0.335
C=CCOC(=O)[C@H]1[C@@H]2C(=O)O[C@@H](c3ccccc3)[C@@H](c3ccccc3)N2[C@@H](c2ccc(OCCOC(=O)[C@H]3C[C@H]4C(=O)NCC(=O)N4[C@H]3c3ccc(O)cc3)cc2)[C@]12C(=O)Nc1ccccc12 0.141
COc1ccc(C(=O)Nc2ccc(CN3C(=O)[C@@]4(O[C@@H](CC(=O)N(CCO)Cc5ccccc5)[C@H]([Si](C)(C)c5ccc(OC)cc5)[C@H]4C)c4ccccc43)cc2)cc1 1.73
CCOC(=O)C1=CCC(c2ccncc2)N(S(=O)(=O)c2ccc(C)cc2)C1 (stereo unspecified) 0.149
O=C1O[C@H](c2ccccc2)[C@H](c2ccccc2)N2[C@H]1[C@@H](C(=O)O)[C@]1(C(=O)Nc3ccc(C#CC4(O)CCCCCC4)cc31)[C@H]2c1ccccc1OCCO 0.782
O=C1O[C@H](c2ccccc2)[C@H](c2ccccc2)N2[C@H]1[C@@H](C(=O)O)[C@]1(C(=O)Nc3ccccc31)[C@H]2c1ccc(OCCO)cc1 0.368
CCCCCCc1nc(-c2ccc(OC)nc2)c(C)c2c1[Si](C(C)C)(C(C)C)OC2 0.579
COC(=O)Cn1c(C(=O)N(C)C)cc2c1C[C@H]1CN(C(=O)c3ccccc3)[C@@](Cc3ccccc3)(C(=O)OC)[C@@H]21 -2.08
COc1ccc([Si](C)(C)[C@H]2[C@H](CC(=O)N3CCC[C@H]3CO)O[C@@]3(C(=O)N(C)c4ccccc43)[C@@H]2C)cc1 -0.716
C=CC[C@H](OC(=O)Nc1ccc(SC)cc1)c1ccc(O)c(F)c1 -0.705
Cc1ccc(S(=O)(=O)N2[C@@H](c3ccccc3)C(C(=O)O)=CC[C@H]2c2ccc(F)cc2)cc1 -0.232
COC(=O)C(CC#Cc1ccc2c(c1)[C@]1(C(=O)N2)[C@H](C(N)=O)[C@H]2C(=O)O[C@H](c3ccccc3)[C@H](c3ccccc3)N2[C@@H]1c1ccccc1OCCO)C(=O)OC 0.879
O=C1OC[C@@H](c2ccccc2)n2cc(/C=C/c3ccccc3)cc21 0.989
CN1C(=O)C2C(C1=O)C1C=C(CCCO)C2C(C2CC2)N1C (stereo unspecified) 0.667
COC(=O)[C@@]1(Cc2ccc(F)cc2)[C@H]2c3cc(C(=O)N(C)C)n(Cc4cccc5ccccc45)c3C[C@H]2CN1C(=O)c1ccccc1 -1.92
C[N+](C)(C)CCCC[C@@H]1NC(=O)[C@H]2C[C@@H](C(=O)O)[C@@H](c3ccc(O)cc3)N2C1=O 1.03
C=CCN1C(=O)[C@]2(O[C@H](CCO)[C@@H]([Si](C)(C)c3ccc(OC)cc3)[C@@H]2C)c2cc(N3C(=O)c4ccccc4Oc4ccccc43)ccc21 -0.458
COc1cc2c(cc1OC)CN(C(=O)[C@@H]1[C@H]3C(=O)O[C@H](c4ccccc4)[C@H](c4ccccc4)N3[C@H](c3ccc(O)cc3)[C@@]13C(=O)Nc1ccc(C#CC4=CCCCC4)cc13)CC2 2.03
COc1ccc([Si](C)(C)[C@@H]2[C@@H](CC(=O)N3CCC[C@H]3CO)O[C@]3(C(=O)N(Cc4cccc(N5C(=O)c6cccc7cccc5c67)c4)c4ccccc43)[C@H]2C)cc1 1.63
O=C1O[C@@H](c2ccccc2)[C@@H](c2ccccc2)N2[C@@H](c3ccccc3OCCO)[C@]3(C(=O)Nc4ccc(C#CC5(O)CCCCCC5)cc43)[C@@H](C(=O)N3CCCCCCC3)[C@H]12 0.177
COc1ccc(NN2C(C(O)c3ccccc3)C=CC3C(=O)N(C4CCCCC4)C(=O)C32)cc1 (stereo unspecified) -0.775
COC(=O)[C@@]1(Cc2ccc(F)cc2)[C@H]2c3cc(C(=O)N4CCCC4)n(C[C@H](O)CO)c3C[C@H]2CN1C(=O)c1ccccc1 -1.62
